“And” between values parts separate entries of the source, which are not always exact repeats. Equal values may be shown once. Screen size: about 5,500 compounds; about 2,000 (36%) were called active. Another 18% or so got no clear call; they are omitted. Cut-off read from the data, not from the text of the source: active = normalized growth mostly below about 0.91 (no sharp cut-off); inconclusive = no clear call, values can overlap the other calls; inactive = mostly above about 0.92. Some of the results follow.
Experiment: chemical genetic growth profiling, strain panel (AID 1159580);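 note: tested at 20 µM; growth read once vehicle control cultures reached saturation at 30 °C; 1 = growth at the plate median or of vehicle wells; lower values mean less growth of the strain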
Details: S. cerevisiae deletion strains, growth OD

Measured: normalized growth

NC1(C(=O)O)CC1
inactive: locus YAL013W, strain DEP1, hits give low values 1 | locus YAL021C, strain ccr4, hits give low values 1.04 | locus YAL026C, strain drs2, hits give low values 1.04 | locus YAL030W, strain snc1, hits give low values 1.02 | locus YAL040C, strain CLN3, hits give low values 0.98 | locus YBL061C, strain skt5, hits give low values 1.04 | locus YBR009C, strain hhf1, hits give low values 1.02 | locus YBR021W, strain FUR4, hits give low values 1.01 | locus YBR023C, strain chs3, hits give low values 1.03 | locus YBR171W, strain sec66, hits give low values 1.04 | locus YBR229C, strain ROT2, hits give low values 1.01 | locus YBR231C, strain swc5, hits give low values 1.02 | locus YBR279W, strain paf1, hits give low values 1.02 | locus YCL011C, strain gbp2, hits give low values 1.02 | locus YCL016C, strain dcc1, hits give low values 1.04 | locus YCL029C, strain bik1, hits give low values 1.02 | locus YCL061C, strain MRC1, hits give low values 1.02 | locus YCL069W, strain vba3, hits give low values 1.02 | locus YCR088W, strain abp1, hits give low values 1.02 | locus YDL005C, strain med2, hits give low values 1.03 | locus YDL035C, strain GPR1, hits give low values 1.03 | locus YDL040C, strain nat1, hits give low values 1.02 | locus YDL074C, strain BRE1, hits give low values 1.01 | locus YDL101C, strain DUN1, hits give low values 1.01 | locus YDL134C, strain PPH21, hits give low values 1.01 | locus YDL185W, strain tfp1, hits give low values 1.03 | locus YDL192W, strain arf1, hits give low values 1.02 | locus YDR001C, strain nth1, hits give low values 1.02 | locus YDR069C, strain doa4, hits give low values 1.04 | locus YDR101C, strain arx1, hits give low values 1 | locus YDR137W, strain rgp1, hits give low values 1.06 | locus YDR150W, strain NUM1, hits give low values 1.01 | locus YDR159W, strain sac3, hits give low values 1.02 | locus YDR162C, strain NBP2, hits give low values 1.03 | locus YDR195W, strain ref2 1.02 | locus YDR297W, strain sur2, hits give low values 1.03 | locus YDR318W, strain mcm21, hits give low values 1.03 | locus YDR334W, strain swr1, hits give low values 1.03 | locus YDR335W, strain msn5, hits give low values 1.04 | locus YDR363W, strain ESC2, hits give low values 0.986 | locus YDR388W, hits give low values 1.01 | locus YDR392W, strain spt3, hits give low values 1.05 | locus YDR502C, strain sam2, hits give low values 1.02 | locus YEL003W, strain gim4, hits give low values 1.02 | locus YEL037C, strain rad23, hits give low values 1.02 | locus YEL061C, strain CIN8 (second series), hits give low values 1.03 | locus YEL061C, strain CIN8, hits give low values 1 | locus YER002W, strain NOP16, hits give low values 0.981 | locus YER015W, strain faa2, hits give low values 1.03 | locus YER016W, strain bim1, hits give low values 1.04 | locus YER110C, hits give low values 1.03 | locus YER111C, strain swi4, hits give low values 1.01 | locus YER155C, strain BEM2 (second series), hits give low values 1.02 | locus YER155C, strain BEM2, hits give low values 0.998 | locus YER167W, strain BCK2, hits give low values 1.05 | locus YFR010W, strain ubp6, hits give low values 1.01 | locus YGL078C, strain dbp3, hits give low values 1.02 | locus YGL086W, strain mad1, hits give low values 1.03 | locus YGL167C, strain pmr1, hits give low values 1.04 | locus YGL173C, strain kem1, hits give low values 1.03 | locus YGL227W, strain vid30, hits give low values 1.02 | locus YGL240W, strain doc1, hits give low values 1.01 | locus YGL248W, strain PDE1, hits give low values 1.01 | locus YGL253W, strain hxk2, hits give low values 1.04 | locus YGR078C, strain PAC10, hits give low values 1.02 and 0.978 | locus YGR135W, strain pre9, hits give low values 1.03 | locus YGR229C, strain SMI1, hits give low values 1.01 | locus YGR252W, strain gcn5, hits give low values 1.04 | locus YHR013C, strain ard1, hits give low values 1.06 | locus YHR027C, strain rpn1, hits give low values 1.04 | locus YHR030C, strain SLT2, hits give low values 1 and 1.03 | locus YHR079C, strain IRE1 (second series), hits give low values 1.01 | locus YHR079C, strain IRE1, hits give low values 1.03 | locus YHR094C, strain hxt1, hits give low values 1.01 | locus YHR129C, strain ARP1, hits give low values 1 | locus YHR142W, strain chs7, hits give low values 1.05 | locus YHR200W, strain rpn10, hits give low values 1.03 | locus YIL066C, strain RNR3, hits give low values 1.02 | locus YIL073C, strain SPO22, hits give low values 1.11 | locus YIL125W, strain kgd1, hits give low values 1 | locus YIR030C, strain dcg1, hits give low values 1.01 | locus YJL092W, strain hpr5, hits give low values 1.02 | locus YJL095W, strain BCK1 (second series), hits give low values 1.02 | locus YJL095W, strain BCK1, hits give low values 1.02 and 1.04 | locus YJL115W, strain asf1, hits give low values 1.03 | locus YJL129C, strain trk1, hits give low values 1.05 | locus YJL134W, strain LCB3, hits give low values 1 | locus YJL154C, strain vps35, hits give low values 1.01 | locus YJL164C, strain tpk1, hits give low values 1.02 | locus YJL166W, strain qcr8, hits give low values 1.01 | locus YJL168C, strain set2, hits give low values 1.02 | locus YJL187C, strain SWE1 (second series), hits give low values 1.01 | locus YJL187C, strain SWE1, hits give low values 1.01 | locus YJR043C, strain POL32, hits give low values 1.01 | locus YJR066W, strain TOR1, hits give low values 0.98

Reference: PubChem BioAssay AID1159580 (chemical genetic matrix, 2015)
